Results on two sequences are retold here after publication PMC7862700, “An all-to-all approach to the identification of sequence-specific readers for epigenetic DNA modifications on cytosine”.

Assay in all cases: DAPPL (digital affinity profiling via proximity ligation, sequencing); 10 mM Tris-HCl pH 7.5, 50 mM NaCl, 1 mM DTT, 4% glycerol, room temperature, 30 min; GST-TFs on glutathione beads, 16-mer random dsDNA library, 0.1% formaldehyde crosslink after washing; high values mean tight binding
Common to all, as to details: protein: recombinant; tags: N-terminal GST; dsDNA, one strand shown

For one assay, the target named is T1, FLI1 (Homo sapiens, UniProt Q01543 1-452).
T1 sequence: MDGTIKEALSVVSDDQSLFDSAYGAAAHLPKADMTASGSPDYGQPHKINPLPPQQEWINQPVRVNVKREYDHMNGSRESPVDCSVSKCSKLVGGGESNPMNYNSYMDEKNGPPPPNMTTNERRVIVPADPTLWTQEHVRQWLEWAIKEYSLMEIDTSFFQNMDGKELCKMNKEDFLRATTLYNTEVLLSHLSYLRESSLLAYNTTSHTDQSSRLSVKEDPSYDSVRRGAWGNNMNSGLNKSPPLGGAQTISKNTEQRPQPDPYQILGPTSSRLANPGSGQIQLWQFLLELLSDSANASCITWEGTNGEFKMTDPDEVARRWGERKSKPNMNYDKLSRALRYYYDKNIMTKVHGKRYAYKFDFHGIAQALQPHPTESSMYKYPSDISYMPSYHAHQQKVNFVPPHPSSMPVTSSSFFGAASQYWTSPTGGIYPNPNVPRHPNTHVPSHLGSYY
Summed up:
(§1)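 Each value of binding signal is a hexamer's read frequency for a factor divided by the same hexamer's frequency in the tag-only sample. Barcoded, bead-captured GST fusions of human transcription factors made in yeast were pooled with that sample and incubated with 200 nmole of a random double-stranded 16-mer DNA library in Tris/NaCl/DTT/glycerol buffer at room temperature for 30 min. Washing, 0.1% formaldehyde crosslinking, proximity ligation, PCR and Illumina NextSeq500 sequencing followed.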

Another assay deals with T2, ELK1 (Homo sapiens, UniProt P19419 1-428).
T2 sequence: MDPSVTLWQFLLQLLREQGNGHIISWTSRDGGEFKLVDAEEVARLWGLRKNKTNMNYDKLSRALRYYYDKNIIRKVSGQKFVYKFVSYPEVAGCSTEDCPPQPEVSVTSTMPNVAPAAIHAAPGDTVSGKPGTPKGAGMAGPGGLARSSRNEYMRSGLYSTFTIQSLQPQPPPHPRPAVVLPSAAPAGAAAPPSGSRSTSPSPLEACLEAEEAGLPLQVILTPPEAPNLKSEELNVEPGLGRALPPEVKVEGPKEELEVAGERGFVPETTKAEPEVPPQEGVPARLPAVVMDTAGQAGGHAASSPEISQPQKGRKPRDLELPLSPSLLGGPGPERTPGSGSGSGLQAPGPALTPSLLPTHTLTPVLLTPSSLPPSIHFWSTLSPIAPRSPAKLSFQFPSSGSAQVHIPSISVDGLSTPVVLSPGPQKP
Summed up:
as §1

For the next assay, the target named is T3, GABPA (Homo sapiens, UniProt Q06546 1-454).
T3 sequence: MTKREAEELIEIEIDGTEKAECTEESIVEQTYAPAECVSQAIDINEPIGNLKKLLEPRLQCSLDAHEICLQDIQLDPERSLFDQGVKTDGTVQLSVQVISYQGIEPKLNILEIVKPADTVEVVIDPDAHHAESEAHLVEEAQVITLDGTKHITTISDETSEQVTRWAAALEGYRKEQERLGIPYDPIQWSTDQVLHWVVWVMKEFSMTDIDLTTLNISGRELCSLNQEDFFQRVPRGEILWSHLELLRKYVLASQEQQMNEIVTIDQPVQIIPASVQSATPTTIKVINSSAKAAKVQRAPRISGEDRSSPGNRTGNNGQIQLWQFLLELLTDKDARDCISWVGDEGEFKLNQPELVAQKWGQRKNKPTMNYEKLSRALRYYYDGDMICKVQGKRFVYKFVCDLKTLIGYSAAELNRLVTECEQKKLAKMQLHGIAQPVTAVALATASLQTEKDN
Summed up:
as §1

The next assay addresses T4, ERG (Homo sapiens, UniProt P11308 1-479).
T4 sequence: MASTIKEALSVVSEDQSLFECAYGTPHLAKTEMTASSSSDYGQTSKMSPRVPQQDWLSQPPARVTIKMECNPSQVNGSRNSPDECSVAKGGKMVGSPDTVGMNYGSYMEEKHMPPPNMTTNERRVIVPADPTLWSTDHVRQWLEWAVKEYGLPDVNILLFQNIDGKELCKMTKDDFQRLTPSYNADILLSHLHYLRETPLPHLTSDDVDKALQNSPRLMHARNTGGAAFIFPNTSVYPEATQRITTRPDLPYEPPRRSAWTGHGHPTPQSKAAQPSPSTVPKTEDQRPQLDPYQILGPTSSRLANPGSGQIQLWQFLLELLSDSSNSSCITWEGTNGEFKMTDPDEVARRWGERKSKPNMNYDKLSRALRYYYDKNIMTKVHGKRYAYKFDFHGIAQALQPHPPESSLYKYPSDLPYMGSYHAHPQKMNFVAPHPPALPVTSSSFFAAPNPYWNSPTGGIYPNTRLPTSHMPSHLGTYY
Summed up: as §1

In a further assay the target is ELF1 (Homo sapiens, UniProt P32519 1-619). Summed up:
as §1

The target in a further assay is T5, EHF (Homo sapiens, UniProt Q9NZC4 1-300).
T5 sequence: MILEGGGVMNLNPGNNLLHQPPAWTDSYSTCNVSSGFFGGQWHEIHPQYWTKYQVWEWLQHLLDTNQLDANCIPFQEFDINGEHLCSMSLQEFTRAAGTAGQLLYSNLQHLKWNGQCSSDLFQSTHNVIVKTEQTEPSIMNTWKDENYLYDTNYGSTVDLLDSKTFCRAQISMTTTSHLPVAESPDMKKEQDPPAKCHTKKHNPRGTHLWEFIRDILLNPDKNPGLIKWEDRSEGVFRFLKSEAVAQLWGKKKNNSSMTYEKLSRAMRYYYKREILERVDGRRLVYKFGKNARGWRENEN
Summed up:
as §1

For another assay, the target named is SPI1 (Homo sapiens, UniProt P17947 1-270). Summed up:
as §1

The target in another assay is SPIB (Homo sapiens, UniProt Q01892 1-262). Summed up:
as §1

The next assay has as its target T6, ELK3 (Homo sapiens, UniProt P41970 1-407).
T6 sequence: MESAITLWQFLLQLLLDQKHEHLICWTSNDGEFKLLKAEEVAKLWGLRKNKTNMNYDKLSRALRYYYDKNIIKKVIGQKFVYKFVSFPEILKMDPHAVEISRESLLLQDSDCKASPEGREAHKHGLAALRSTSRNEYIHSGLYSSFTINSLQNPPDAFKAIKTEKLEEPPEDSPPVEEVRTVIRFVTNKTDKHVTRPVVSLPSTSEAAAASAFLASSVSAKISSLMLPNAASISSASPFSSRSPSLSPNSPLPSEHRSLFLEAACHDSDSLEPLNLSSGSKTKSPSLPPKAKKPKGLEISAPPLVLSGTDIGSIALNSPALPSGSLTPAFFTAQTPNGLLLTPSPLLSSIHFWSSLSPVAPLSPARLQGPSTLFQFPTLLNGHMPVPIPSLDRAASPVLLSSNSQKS
Summed up: as §1

The next assay addresses T7, FEV (Homo sapiens, UniProt Q99581 1-238).
T7 sequence: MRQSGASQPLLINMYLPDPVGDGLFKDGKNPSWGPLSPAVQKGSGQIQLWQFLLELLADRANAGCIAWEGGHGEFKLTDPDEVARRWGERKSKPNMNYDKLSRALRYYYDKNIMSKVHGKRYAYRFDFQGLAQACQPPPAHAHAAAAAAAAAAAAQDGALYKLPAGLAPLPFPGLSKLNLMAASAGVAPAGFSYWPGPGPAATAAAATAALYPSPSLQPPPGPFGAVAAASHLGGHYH
Summed up: as §1

A further assay addresses ETV5 (Homo sapiens, UniProt P41161 1-510). Summed up: as §1
For a further assay, the target named is T8, SPIC (Homo sapiens, UniProt Q8N5J4 1-248).
T8 sequence: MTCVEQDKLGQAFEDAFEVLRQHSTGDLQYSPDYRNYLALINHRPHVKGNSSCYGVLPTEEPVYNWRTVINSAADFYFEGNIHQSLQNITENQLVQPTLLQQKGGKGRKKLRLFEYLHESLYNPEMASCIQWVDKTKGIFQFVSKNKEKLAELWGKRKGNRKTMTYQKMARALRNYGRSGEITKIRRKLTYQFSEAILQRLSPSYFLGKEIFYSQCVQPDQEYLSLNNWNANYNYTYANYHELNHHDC
Summed up: as §1

In the next assay the target is ELF4 (Homo sapiens, UniProt Q99607 1-663). Summed up:
as §1

A further assay concerns the target T9, ELK4 (Homo sapiens, UniProt P28324-2 1-405).
T9 sequence: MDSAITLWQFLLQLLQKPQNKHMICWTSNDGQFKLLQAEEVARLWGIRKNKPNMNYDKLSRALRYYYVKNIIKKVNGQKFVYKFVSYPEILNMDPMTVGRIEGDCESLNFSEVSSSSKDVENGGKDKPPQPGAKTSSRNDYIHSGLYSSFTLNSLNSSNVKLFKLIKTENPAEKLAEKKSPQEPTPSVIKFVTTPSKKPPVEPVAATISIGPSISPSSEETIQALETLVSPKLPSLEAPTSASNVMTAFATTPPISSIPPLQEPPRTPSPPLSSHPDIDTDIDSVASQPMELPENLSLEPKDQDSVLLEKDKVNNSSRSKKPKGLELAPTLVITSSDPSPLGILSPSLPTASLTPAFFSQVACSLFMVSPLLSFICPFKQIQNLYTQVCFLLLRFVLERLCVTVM
Summed up: as §1

The next assay has as its target T10, ETV2 (Homo sapiens, UniProt O00321 1-342).
T10 sequence: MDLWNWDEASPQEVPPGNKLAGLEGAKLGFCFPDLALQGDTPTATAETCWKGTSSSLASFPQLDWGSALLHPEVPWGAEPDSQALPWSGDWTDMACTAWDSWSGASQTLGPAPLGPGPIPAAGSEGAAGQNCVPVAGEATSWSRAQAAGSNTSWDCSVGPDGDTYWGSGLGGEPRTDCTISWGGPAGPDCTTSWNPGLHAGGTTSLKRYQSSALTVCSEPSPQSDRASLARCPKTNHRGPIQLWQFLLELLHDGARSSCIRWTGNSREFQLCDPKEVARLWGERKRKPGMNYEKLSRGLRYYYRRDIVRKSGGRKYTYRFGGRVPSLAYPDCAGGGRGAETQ
Summed up:
as §1

The target in another assay is T11, ELF3 (Homo sapiens, UniProt P78545 1-371).
T11 sequence: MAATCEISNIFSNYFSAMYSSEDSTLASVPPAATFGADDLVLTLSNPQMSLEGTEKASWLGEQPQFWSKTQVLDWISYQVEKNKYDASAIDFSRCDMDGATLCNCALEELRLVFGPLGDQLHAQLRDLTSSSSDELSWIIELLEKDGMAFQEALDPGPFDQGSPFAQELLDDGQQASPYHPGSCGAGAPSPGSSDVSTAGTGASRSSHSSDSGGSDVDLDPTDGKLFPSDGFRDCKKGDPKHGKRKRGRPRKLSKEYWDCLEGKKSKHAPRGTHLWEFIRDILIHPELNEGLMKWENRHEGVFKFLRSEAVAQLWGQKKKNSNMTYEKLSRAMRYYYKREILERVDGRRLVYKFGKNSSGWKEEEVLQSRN
Summed up:
as §1

In a further assay the target is ETV1 (Homo sapiens, UniProt P50549 1-477). Summed up: as §1
ETV1, sequence (P50549 whole entry): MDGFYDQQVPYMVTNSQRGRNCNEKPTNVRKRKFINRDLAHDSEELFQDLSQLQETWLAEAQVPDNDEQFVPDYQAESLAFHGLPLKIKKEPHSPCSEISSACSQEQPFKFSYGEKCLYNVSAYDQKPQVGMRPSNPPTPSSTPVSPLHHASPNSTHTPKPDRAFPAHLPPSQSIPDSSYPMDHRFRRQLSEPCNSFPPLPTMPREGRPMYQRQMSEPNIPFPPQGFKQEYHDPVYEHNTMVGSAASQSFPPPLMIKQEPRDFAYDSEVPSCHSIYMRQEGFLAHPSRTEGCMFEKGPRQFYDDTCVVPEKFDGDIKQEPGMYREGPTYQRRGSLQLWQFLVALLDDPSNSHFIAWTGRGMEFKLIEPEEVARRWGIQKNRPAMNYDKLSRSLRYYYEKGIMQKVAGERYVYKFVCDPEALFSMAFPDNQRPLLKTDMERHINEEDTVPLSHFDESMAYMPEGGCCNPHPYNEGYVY

SPIB, sequence (Q01892 whole entry): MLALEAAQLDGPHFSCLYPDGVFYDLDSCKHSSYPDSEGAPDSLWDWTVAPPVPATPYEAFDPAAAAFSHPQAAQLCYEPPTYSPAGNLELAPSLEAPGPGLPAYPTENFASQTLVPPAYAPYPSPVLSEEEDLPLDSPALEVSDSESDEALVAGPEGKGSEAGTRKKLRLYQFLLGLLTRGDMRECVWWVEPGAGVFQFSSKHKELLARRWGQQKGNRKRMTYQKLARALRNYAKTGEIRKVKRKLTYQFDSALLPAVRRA
ELF4, sequence (Q99607 whole entry): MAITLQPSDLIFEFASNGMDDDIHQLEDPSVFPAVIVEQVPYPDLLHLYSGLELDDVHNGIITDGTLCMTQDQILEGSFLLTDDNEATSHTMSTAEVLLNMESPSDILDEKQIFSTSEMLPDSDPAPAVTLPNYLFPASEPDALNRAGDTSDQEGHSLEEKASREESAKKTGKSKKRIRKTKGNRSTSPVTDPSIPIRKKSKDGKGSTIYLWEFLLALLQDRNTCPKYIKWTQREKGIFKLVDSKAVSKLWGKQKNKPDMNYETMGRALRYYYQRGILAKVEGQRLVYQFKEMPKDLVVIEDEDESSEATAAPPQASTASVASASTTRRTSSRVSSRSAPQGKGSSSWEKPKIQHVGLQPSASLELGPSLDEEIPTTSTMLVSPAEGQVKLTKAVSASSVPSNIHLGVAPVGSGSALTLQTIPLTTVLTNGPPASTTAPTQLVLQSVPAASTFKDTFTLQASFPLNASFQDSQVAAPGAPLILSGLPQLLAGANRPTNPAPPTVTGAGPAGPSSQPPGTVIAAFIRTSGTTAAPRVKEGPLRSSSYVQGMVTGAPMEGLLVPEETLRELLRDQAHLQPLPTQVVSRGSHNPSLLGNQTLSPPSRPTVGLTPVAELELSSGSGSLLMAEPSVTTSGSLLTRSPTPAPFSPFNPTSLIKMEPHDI
ETV5, sequence (P41161 whole entry): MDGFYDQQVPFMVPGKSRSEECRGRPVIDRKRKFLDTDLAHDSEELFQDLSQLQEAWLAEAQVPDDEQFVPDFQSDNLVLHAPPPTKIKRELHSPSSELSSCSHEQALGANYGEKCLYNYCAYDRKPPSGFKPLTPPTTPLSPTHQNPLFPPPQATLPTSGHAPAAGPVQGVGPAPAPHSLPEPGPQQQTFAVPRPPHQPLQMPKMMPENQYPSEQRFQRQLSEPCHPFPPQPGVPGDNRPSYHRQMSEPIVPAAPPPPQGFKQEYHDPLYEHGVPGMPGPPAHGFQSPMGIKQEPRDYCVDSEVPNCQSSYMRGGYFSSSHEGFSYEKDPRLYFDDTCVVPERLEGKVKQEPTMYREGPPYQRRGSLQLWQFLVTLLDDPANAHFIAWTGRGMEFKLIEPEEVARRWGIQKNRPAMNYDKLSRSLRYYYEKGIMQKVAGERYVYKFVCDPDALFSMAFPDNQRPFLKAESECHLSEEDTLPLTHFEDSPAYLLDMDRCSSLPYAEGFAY
ELF1, sequence (P32519 whole entry): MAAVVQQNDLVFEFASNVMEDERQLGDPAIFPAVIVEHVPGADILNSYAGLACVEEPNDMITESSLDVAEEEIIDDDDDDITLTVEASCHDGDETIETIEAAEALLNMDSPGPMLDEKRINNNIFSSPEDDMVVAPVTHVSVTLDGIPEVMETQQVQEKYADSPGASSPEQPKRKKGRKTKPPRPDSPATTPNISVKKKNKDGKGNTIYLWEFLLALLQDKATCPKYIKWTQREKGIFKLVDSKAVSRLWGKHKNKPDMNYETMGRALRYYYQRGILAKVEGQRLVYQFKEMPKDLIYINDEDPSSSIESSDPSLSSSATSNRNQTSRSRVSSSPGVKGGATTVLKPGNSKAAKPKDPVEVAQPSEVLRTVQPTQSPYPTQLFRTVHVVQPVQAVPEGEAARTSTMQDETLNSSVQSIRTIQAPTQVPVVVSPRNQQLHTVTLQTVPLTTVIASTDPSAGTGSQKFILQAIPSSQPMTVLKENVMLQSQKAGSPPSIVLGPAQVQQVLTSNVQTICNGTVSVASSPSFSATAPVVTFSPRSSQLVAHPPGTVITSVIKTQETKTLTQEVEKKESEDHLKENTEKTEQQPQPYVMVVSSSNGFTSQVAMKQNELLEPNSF

On to GCTGTT, for which the binding signal is 1.04 fold enrichment (6-mer frequency, TF over GST control) with FLI1; 1.07 fold enrichment (6-mer frequency, TF over GST control) in the assay with ELK1; 1.12 fold enrichment (6-mer frequency, TF over GST control) with GABPA; 1.11 fold enrichment (6-mer frequency, TF over GST control) in the assay with ERG; 1.1 fold enrichment (6-mer frequency, TF over GST control) in the assay with ELF1; 1.07 fold enrichment (6-mer frequency, TF over GST control) with EHF. Further, the binding signal is 1.06 fold enrichment (6-mer frequency, TF over GST control) with SPI1; 1.03 fold enrichment (6-mer frequency, TF over GST control) with SPIB; 1.04 fold enrichment (6-mer frequency, TF over GST control) in the assay with ELK3; 1.16 fold enrichment (6-mer frequency, TF over GST control) in the assay with FEV; 1.07 fold enrichment (6-mer frequency, TF over GST control) with ETV5; 1.25 fold enrichment (6-mer frequency, TF over GST control) in the assay with SPIC. Further, the binding signal was 1.18 fold enrichment (6-mer frequency, TF over GST control) in the assay with ELF4; 1.24 fold enrichment (6-mer frequency, TF over GST control) with ELK4; 1.1 fold enrichment (6-mer frequency, TF over GST control) with ETV2; 1.17 fold enrichment (6-mer frequency, TF over GST control) with ELF3; 1.21 fold enrichment (6-mer frequency, TF over GST control) in the assay with ETV1.

For the sequence CATATC, the binding signal with FLI1 was 1.25 fold enrichment (6-mer frequency, TF over GST control); with ELK1, 1.39 fold enrichment (6-mer frequency, TF over GST control); with GABPA it was 1.26 fold enrichment (6-mer frequency, TF over GST control); in the assay with ERG it was 1.37 fold enrichment (6-mer frequency, TF over GST control); with ELF1, 1.32 fold enrichment (6-mer frequency, TF over GST control); in the assay with EHF it was 1.36 fold enrichment (6-mer frequency, TF over GST control). Moreover, the binding signal is 1.3 fold enrichment (6-mer frequency, TF over GST control) in the assay with SPI1; 1.32 fold enrichment (6-mer frequency, TF over GST control) in the assay with SPIB; 1.34 fold enrichment (6-mer frequency, TF over GST control) with ELK3; 1.4 fold enrichment (6-mer frequency, TF over GST control) with FEV; 1.36 fold enrichment (6-mer frequency, TF over GST control) with ETV5; 1.23 fold enrichment (6-mer frequency, TF over GST control) with SPIC. Further, the binding signal was 1.29 fold enrichment (6-mer frequency, TF over GST control) with ELF4; 1.24 fold enrichment (6-mer frequency, TF over GST control) with ELK4; 1.41 fold enrichment (6-mer frequency, TF over GST control) in the assay with ETV2; 1.28 fold enrichment (6-mer frequency, TF over GST control) with ELF3; 1.41 fold enrichment (6-mer frequency, TF over GST control) in the assay with ETV1.
